# Assay results published in paper PMC7862700, “An all-to-all approach to the identification of sequence-specific readers for epigenetic DNA modifications on cytosine”.
# Key:
# Assay in all cases: DAPPL (digital affinity profiling via proximity ligation, sequencing); 10 mM Tris-HCl pH 7.5, 50 mM NaCl, 1 mM DTT, 4% glycerol, room temperature, 30 min; GST-TFs on glutathione beads, 16-mer random dsDNA library, 0.1% formaldehyde crosslink after washing; high values mean tight binding
# Conditions in all cases: protein: recombinant; tags: N-terminal GST; dsDNA, one strand shown
# FLI1 = target: T1, FLI1 (Homo sapiens, UniProt Q01543 1-452)
# T1 sequence: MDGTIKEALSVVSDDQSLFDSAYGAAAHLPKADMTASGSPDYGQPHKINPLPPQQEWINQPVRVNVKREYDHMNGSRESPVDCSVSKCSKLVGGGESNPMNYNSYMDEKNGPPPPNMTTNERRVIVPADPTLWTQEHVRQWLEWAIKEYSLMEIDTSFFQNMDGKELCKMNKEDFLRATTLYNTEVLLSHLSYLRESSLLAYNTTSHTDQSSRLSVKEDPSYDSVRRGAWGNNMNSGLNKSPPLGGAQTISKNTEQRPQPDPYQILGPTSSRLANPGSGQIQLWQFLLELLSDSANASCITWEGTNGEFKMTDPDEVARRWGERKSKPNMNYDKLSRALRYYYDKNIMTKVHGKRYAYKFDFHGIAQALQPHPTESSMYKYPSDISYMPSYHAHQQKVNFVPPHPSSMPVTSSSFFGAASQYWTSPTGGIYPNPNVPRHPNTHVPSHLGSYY
# How it was run: (§1)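 Binding signal is defined as a hexamer's read frequency for one factor over its frequency for the tag-only sample. To obtain reads, GST-fused human transcription factors were expressed in yeast, captured on glutathione beads, barcoded with DNA and pooled with that sample. Pools met 200 nmole of a 16-mer random double-stranded DNA library in Tris/NaCl/DTT/glycerol buffer for 30 min at room temperature before washing, 0.1% formaldehyde crosslinking, proximity ligation (BsaI/T4 ligase, 1 h, 37 °C), PCR and Illumina NextSeq500 sequencing.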
# ELK1 = target: T2, ELK1 (Homo sapiens, UniProt P19419 1-428)
# T2 sequence: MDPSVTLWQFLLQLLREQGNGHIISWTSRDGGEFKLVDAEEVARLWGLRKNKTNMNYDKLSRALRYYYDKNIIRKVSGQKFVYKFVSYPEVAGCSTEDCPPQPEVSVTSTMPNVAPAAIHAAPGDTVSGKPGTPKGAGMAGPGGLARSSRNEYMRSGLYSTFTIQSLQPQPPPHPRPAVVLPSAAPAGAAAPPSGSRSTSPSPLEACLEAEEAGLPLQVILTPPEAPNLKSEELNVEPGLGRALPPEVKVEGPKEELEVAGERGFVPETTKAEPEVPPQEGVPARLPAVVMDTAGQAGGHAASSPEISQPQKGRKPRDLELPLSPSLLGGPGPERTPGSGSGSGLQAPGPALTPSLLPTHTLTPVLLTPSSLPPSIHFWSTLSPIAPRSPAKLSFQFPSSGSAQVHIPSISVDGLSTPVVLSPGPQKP
# How it was run: as §1
# GABPA = target: T3, GABPA (Homo sapiens, UniProt Q06546 1-454)
# T3 sequence: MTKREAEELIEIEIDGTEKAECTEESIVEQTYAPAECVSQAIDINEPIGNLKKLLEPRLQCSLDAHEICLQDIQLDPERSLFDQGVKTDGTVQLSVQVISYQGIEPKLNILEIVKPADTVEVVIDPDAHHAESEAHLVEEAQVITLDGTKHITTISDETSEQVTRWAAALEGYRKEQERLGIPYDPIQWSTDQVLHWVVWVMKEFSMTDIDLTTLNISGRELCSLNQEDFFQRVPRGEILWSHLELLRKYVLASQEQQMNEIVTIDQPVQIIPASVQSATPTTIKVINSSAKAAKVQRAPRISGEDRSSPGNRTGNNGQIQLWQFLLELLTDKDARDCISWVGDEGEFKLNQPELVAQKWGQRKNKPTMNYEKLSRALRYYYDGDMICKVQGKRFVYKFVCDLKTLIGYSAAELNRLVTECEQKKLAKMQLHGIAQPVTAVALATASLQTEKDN
# How it was run: as §1
# ERG = target: T4, ERG (Homo sapiens, UniProt P11308 1-479)
# T4 sequence: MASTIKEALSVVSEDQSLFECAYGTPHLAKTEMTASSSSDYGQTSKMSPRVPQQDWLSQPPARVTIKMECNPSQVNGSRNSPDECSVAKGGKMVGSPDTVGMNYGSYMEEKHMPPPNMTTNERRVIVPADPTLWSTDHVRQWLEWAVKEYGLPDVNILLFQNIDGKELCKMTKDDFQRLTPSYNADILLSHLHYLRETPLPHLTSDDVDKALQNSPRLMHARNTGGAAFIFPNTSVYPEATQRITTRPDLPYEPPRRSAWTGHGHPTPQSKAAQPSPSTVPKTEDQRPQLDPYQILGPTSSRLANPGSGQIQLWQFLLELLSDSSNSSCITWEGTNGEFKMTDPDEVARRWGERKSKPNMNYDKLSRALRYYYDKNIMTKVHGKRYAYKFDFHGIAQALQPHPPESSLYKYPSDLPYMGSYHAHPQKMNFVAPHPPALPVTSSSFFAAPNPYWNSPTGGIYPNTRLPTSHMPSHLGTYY
# How it was run: as §1
# ELF1 = ELF1 (Homo sapiens, UniProt P32519 1-619)
# Chain of ELF1 (P32519 whole entry): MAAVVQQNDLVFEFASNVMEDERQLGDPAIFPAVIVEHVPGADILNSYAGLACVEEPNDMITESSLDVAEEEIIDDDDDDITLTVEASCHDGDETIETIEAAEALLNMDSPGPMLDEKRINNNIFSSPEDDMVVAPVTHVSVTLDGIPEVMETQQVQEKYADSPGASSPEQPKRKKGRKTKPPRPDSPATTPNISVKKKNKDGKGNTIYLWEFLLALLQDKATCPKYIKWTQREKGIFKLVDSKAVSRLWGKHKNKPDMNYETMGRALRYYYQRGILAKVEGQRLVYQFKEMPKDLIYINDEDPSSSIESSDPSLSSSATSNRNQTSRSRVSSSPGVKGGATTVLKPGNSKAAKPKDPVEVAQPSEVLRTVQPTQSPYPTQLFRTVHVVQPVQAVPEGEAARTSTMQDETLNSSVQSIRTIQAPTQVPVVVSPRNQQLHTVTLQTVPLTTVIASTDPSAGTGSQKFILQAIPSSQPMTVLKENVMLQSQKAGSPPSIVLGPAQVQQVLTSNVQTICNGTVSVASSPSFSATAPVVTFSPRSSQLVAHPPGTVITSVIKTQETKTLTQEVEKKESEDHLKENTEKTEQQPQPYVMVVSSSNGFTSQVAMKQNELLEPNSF
# How it was run: as §1
# EHF = target: T5, EHF (Homo sapiens, UniProt Q9NZC4 1-300)
# T5 sequence: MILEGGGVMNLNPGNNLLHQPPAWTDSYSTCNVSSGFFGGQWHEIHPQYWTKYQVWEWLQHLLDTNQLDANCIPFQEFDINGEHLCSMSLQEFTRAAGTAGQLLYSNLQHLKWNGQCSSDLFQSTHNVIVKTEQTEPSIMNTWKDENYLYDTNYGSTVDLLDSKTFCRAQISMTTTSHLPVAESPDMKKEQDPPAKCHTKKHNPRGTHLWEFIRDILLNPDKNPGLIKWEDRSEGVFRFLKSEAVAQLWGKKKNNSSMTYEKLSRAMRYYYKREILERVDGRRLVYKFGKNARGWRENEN
# How it was run: as §1
# SPI1 = SPI1 (Homo sapiens, UniProt P17947 1-270)
# How it was run: as §1
# SPIB = SPIB (Homo sapiens, UniProt Q01892 1-262)
# Chain of SPIB (Q01892 whole entry): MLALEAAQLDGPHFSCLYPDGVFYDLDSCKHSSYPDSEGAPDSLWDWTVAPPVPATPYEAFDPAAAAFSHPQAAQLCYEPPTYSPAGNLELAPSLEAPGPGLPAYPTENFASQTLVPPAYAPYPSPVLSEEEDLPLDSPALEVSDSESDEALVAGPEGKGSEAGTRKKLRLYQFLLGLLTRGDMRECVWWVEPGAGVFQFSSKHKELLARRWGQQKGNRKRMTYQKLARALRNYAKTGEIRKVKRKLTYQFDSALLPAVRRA
# How it was run: as §1
# ELK3 = target: T6, ELK3 (Homo sapiens, UniProt P41970 1-407)
# T6 sequence: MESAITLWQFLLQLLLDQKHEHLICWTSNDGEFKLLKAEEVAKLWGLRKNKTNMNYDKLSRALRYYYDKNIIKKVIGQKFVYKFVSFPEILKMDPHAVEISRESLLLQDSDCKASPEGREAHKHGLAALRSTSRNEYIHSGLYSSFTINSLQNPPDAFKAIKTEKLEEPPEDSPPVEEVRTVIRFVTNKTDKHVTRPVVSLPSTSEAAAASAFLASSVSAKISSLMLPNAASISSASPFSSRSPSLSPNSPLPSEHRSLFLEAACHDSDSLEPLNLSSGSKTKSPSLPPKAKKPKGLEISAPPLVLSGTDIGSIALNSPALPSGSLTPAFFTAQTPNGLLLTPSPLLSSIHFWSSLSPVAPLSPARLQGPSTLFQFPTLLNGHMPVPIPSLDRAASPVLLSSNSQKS
# How it was run: as §1
# FEV = target: T7, FEV (Homo sapiens, UniProt Q99581 1-238)
# T7 sequence: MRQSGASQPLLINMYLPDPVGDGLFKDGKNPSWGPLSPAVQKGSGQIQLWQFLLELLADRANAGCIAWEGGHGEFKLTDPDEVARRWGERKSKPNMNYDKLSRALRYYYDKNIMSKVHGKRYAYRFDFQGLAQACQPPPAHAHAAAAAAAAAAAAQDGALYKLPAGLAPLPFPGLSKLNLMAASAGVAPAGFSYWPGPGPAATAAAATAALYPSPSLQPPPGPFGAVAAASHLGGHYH
# How it was run: as §1
# ETV5 = ETV5 (Homo sapiens, UniProt P41161 1-510)
# Chain of ETV5 (P41161 whole entry): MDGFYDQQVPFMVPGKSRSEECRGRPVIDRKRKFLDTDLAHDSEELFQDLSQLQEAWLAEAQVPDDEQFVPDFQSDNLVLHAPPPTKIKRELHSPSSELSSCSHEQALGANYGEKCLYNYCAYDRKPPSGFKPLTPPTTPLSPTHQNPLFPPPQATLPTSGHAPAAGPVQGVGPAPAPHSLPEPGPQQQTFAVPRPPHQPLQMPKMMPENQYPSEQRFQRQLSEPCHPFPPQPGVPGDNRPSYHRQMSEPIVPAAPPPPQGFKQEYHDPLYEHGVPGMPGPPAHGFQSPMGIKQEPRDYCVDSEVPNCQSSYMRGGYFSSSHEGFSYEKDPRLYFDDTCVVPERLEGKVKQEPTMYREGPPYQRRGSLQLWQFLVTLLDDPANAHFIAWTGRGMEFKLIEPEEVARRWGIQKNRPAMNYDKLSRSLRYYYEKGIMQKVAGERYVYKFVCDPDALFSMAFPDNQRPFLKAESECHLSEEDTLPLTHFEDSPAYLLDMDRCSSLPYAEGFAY
# How it was run: as §1
# SPIC = target: T8, SPIC (Homo sapiens, UniProt Q8N5J4 1-248)
# T8 sequence: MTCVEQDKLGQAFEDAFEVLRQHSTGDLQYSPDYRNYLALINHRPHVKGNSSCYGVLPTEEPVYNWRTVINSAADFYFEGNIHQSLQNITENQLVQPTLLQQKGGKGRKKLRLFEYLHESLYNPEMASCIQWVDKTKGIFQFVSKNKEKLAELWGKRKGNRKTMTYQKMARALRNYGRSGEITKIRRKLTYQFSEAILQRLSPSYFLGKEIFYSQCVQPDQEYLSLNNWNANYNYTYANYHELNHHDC
# How it was run: as §1
# ELF4 = ELF4 (Homo sapiens, UniProt Q99607 1-663)
# Chain of ELF4 (Q99607 whole entry): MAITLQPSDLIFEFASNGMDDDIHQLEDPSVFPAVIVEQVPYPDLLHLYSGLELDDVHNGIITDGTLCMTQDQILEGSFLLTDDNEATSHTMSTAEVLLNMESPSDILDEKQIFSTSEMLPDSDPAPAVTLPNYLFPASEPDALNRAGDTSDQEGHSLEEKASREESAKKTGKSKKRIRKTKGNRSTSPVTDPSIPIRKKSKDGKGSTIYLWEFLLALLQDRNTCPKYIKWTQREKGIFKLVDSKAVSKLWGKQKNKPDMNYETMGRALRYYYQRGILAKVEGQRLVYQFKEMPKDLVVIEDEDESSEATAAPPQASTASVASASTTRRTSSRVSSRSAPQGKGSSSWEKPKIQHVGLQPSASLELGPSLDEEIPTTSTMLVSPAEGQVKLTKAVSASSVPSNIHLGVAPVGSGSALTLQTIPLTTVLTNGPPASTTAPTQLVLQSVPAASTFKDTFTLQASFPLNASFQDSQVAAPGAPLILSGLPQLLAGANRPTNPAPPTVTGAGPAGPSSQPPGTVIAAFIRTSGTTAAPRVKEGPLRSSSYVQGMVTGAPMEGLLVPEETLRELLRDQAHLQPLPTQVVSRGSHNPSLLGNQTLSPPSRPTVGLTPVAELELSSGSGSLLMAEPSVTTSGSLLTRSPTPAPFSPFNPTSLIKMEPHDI
# How it was run: as §1
# ETV1 = ETV1 (Homo sapiens, UniProt P50549 1-477)
# Chain of ETV1 (P50549 whole entry): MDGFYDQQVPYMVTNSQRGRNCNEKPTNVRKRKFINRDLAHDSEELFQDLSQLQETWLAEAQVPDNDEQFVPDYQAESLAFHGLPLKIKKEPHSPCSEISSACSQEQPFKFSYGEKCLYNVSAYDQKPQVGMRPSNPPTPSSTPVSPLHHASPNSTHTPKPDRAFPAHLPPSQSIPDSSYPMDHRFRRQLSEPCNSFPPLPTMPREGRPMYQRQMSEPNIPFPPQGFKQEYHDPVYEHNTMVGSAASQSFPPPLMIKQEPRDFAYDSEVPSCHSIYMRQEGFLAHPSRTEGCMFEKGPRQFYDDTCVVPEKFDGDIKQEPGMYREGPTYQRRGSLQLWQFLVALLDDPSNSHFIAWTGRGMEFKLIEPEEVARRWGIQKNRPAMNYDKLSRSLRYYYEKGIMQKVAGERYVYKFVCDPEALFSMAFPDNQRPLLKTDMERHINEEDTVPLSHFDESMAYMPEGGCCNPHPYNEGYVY
# How it was run: as §1
# ERF = target: T9, ERF (Homo sapiens, UniProt P50548 1-548)
# T9 sequence: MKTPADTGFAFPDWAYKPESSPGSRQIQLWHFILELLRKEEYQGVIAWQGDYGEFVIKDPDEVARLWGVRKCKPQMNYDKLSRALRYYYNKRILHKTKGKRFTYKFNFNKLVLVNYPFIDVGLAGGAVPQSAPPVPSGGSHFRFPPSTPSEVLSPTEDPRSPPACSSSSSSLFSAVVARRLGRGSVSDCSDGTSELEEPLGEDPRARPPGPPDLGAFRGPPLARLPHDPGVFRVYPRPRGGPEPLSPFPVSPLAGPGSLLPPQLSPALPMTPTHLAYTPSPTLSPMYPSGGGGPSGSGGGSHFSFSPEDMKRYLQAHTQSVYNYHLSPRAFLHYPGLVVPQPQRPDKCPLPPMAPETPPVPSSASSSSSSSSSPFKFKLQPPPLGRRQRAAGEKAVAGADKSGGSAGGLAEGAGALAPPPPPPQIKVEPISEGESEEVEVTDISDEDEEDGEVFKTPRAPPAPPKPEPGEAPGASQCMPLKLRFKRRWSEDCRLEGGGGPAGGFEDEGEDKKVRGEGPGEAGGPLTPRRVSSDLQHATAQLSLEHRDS
# How it was run: as §1
# ETV3L = target: T10, ETV3L (Homo sapiens, UniProt Q6ZN32 1-361)
# T10 sequence: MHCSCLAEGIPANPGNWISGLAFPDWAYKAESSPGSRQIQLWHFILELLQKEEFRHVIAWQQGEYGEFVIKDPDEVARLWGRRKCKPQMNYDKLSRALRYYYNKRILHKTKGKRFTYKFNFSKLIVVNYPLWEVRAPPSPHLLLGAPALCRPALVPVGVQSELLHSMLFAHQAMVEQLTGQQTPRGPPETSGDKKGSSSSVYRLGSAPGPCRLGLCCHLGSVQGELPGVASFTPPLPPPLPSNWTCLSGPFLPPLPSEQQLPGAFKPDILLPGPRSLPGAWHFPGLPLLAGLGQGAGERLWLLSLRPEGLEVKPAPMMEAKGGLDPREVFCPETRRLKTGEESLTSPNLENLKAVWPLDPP
# How it was run: as §1
# ETS2 = target: T11, ETS2 (Homo sapiens, UniProt P15036 1-469)
# T11 sequence: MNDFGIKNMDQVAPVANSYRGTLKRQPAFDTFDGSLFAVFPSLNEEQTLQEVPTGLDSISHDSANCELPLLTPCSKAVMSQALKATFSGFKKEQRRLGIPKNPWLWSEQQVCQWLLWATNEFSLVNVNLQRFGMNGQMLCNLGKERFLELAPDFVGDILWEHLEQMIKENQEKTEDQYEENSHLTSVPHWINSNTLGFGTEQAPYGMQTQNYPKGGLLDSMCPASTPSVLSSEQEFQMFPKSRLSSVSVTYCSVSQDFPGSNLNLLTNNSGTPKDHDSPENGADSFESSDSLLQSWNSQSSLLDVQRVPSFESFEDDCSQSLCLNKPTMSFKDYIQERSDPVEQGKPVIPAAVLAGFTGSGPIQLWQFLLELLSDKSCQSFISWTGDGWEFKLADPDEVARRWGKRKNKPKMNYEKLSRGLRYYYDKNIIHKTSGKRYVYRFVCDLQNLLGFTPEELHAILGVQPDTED
# How it was run: as §1
# ETV3 = target: T12, ETV3 (Homo sapiens, UniProt P41162-2 1-143)
# T12 sequence: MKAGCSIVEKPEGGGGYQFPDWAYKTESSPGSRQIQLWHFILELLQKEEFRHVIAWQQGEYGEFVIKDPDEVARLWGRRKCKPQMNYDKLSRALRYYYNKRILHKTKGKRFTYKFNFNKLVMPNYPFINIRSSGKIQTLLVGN
# How it was run: as §1
# ETV6 = ETV6 (Homo sapiens, UniProt P41212 1-452)
# Chain of ETV6 (P41212 whole entry): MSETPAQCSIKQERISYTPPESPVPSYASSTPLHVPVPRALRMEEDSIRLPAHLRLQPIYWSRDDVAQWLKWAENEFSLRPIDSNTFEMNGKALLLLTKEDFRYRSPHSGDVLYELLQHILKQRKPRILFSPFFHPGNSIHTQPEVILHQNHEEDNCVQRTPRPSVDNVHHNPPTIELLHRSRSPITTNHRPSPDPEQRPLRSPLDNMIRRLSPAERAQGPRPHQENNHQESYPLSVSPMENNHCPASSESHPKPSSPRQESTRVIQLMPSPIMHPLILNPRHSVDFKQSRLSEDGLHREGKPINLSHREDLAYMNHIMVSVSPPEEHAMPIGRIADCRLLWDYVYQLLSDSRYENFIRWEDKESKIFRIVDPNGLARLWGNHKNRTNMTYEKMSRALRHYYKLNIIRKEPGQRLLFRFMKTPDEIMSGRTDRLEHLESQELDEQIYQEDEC
# How it was run: as §1
sequence,measurement,setting,value
CTGCGG,binding signal,FLI1,"1.23 fold enrichment (6-mer frequency, TF over GST control)"
same,binding signal,ELK1,"1.26 fold enrichment (6-mer frequency, TF over GST control)"
same,binding signal,GABPA,"1.05 fold enrichment (6-mer frequency, TF over GST control)"
same,binding signal,ERG,"1.1 fold enrichment (6-mer frequency, TF over GST control)"
same,binding signal,ELF1,"1.18 fold enrichment (6-mer frequency, TF over GST control)"
same,binding signal,EHF,"1.3 fold enrichment (6-mer frequency, TF over GST control)"
same,binding signal,SPI1,"1.03 fold enrichment (6-mer frequency, TF over GST control)"
same,binding signal,SPIB,"1.09 fold enrichment (6-mer frequency, TF over GST control)"
same,binding signal,ELK3,"1.05 fold enrichment (6-mer frequency, TF over GST control)"
same,binding signal,FEV,"1.07 fold enrichment (6-mer frequency, TF over GST control)"
same,binding signal,ETV5,"1.16 fold enrichment (6-mer frequency, TF over GST control)"
same,binding signal,SPIC,"1.06 fold enrichment (6-mer frequency, TF over GST control)"
same,binding signal,ELF4,"1.14 fold enrichment (6-mer frequency, TF over GST control)"
same,binding signal,ETV1,"1.15 fold enrichment (6-mer frequency, TF over GST control)"
same,binding signal,ERF,"1.04 fold enrichment (6-mer frequency, TF over GST control)"
same,binding signal,ETV3L,"1.17 fold enrichment (6-mer frequency, TF over GST control)"
same,binding signal,ETS2,"1.12 fold enrichment (6-mer frequency, TF over GST control)"
same,binding signal,ETV3,"1.14 fold enrichment (6-mer frequency, TF over GST control)"
same,binding signal,ETV6,"1.09 fold enrichment (6-mer frequency, TF over GST control)"
